Assay results taken from PubChem BioAssay AID686976 (The Scripps Research Institute Molecular Screening Center, 2013).
About 320 (17%) of roughly 1,900 compounds were called active. No stated cut-off is given here; in the data, active means inhibition above about 30%; inactive means the rest. These entries were drawn from the full list.

Test system: CCHF virus ovarian tumor domain protease (vOTU, L protein)
Assay: CCHFV vOTU protease inhibitors, confirmation, biochemical, Pep-AMC substrate, fluorescence (AID 686976)
Settings: Recombinant CCHFV vOTU, at 11.5 µM, stronger effect = higher value

Row | Compound | inhibition
1 | O=C(NC1CCCCC1)N1CCc2[nH]c3ccccc3c2C1 | -22.6% (inactive)
2 | CCN(C[C@H]1N[C@@](CC)(C(=O)OC)[C@H]2C(=O)N(Cc3ccccc3)C(=O)[C@@H]12)S(=O)(=O)c1ccc(C(F)(F)F)cc1 | 7.2% (inactive)
3 | COC(=O)[C@@]12C[C@@H](CC(=O)NCc3cccc(C(F)(F)F)c3)C(=O)N(Cc3ccco3)C1=CCC(C)(C)C2 | 12.2% (inactive)
4 | CC(C)Oc1ccc(CN2CCC2(C)C(=O)NCc2ccc(C(F)(F)F)cc2)cc1 (stereo unspecified) | 8.85% (inactive)
5 | Oc1ccc(N=Cc2sc3ccccc3c2Cl)cc1 | -0.82% (inactive)
6 | O=C(Nc1cccc(S(=O)(=O)N2CCCCC2)c1)c1ccc2c(c1)OCO2 | -5.32% (inactive)
7 | CN(C)N1C(N)=C(C#N)C(c2ccc(Br)cc2)C2=C1CCCC2=O (stereo unspecified) | -25.8% (inactive)
8 | Oc1ccc(/C=N/Nc2ccc(C(F)(F)F)cn2)cc1O | -17.2% (inactive)
9 | O=C1Nc2ccc([N+](=O)[O-])cc2C1=Nc1cccc(CO)c1 | 58.4% (active)
10 | COCCNC(=O)Nc1ccc2nc(-c3ccco3)c(-c3ccco3)nc2c1 | 1.78% (inactive)
11 | CC(C)Cn1c(N)c(C(=O)NCc2cccs2)c2nc3ccccc3nc21 | -76.7% (inactive)
12 | COc1ccc(NC(=O)C[C@H]2C(=O)N(CCc3ccccc3)C[C@@H]2C)cc1 | -25.5% (inactive)
13 | CCN(CC)C(=O)C1=C(C)N(Cc2ccc(C(C)(C)C)cc2)C(=O)C(CC(=O)NCc2cccc3ccccc23)C1 (stereo unspecified) | 3.3% (inactive)
14 | COc1ccc2c(c1)C(C)=CC(C)(C)N2C(=O)Nc1ccccc1 | -94.5% (inactive)
15 | O=C(NC1=CC(=O)c2ccccc2C1=O)c1ccccc1 | 99.3% (active)
16 | Cc1ccccc1-n1c(SCC(=O)Nc2cccc3ccccc23)nc(O)cc1=O | -11.1% (inactive)
17 | Cc1cc(C(=O)N/N=C/c2ccc(O)c([N+](=O)[O-])c2)c(C)n1-c1ccc(F)cc1 | 8.57% (inactive)
18 | CN1CCN(Cc2nc3cc(NC(=O)COc4ccc([N+](=O)[O-])cc4)ccc3n2C)CC1 | -12.5% (inactive)
19 | CCCCCC(=O)N1C[C@H](O)[C@@H](n2cc(COC(=O)c3ccccc3)nn2)C[C@@H]1c1ccc(C)cc1 | 7.84% (inactive)
20 | COc1ccccc1N=Nc1c(O)[nH]c(=S)[nH]c1=O | 30.5% (active)
21 | Clc1ccc(C2=CSC3=Nc4cccc5cccc(c45)N23)cc1 | 94.7% (active)
22 | Cc1ccc(OCc2nnc(SC/C=C/c3ccccc3)n2Cc2ccco2)cc1 | 15.3% (inactive)
23 | Oc1ccc(CNc2ccccc2O)cc1 | -5.66% (inactive)

Row | Compound | inhibition
24 | Oc1c(CN2CCN(c3ccc(F)cc3)CC2)cc(Cl)c2cccnc12 | -0.25% (inactive)
25 | CCOC(=O)N1CCC(c2cc(=O)n(-c3ccccc3)[nH]2)CC1 | -6.72% (inactive)
26 | Cc1ccc(S(=O)(=O)N2[C@@H](c3ccc(Br)cc3)C(C(=O)O)=C[C@H]2CC2CCCC2)cc1 | 24.4% (inactive)
27 | CC1CCCCC12NC(=O)N(CC(=O)OCC(=O)NCc1ccc(F)cc1)C2=O (stereo unspecified) | -0.61% (inactive)
28 | CC(C(=O)Nc1ccccc1-c1ccccc1)N1CCOCC1 (stereo unspecified) | -10.3% (inactive)
29 | COc1ccc(S(=O)(=O)/N=C2\C=C(NS(=O)(=O)c3ccccc3)C(=O)c3ccccc32)cc1 | 33% (active)
30 | O=C1C=C(NS(=O)(=O)c2ccccc2)C(=O)c2ccccc21 | 15.4% (inactive)
31 | Cc1ccc(CSc2nc(-c3ccccc3)c(C#N)c(=O)[nH]2)cc1 | 13.2% (inactive)
32 | O=C1Nc2ccccc2-n2nnnc2C1N1CCN(c2cccc(C(F)(F)F)n2)CC1 (stereo unspecified) | -5.01% (inactive)
33 | CC1=NN(c2ccc(Cl)c(C(=O)O)c2)C(=O)/C1=C/c1ccc(-c2ccccc2[N+](=O)[O-])o1 | 5.11% (inactive)
34 | CC(C)(C)c1ccc(S(=O)(=O)NCC2CCN(C(=O)C(=O)c3cc4ccccc4o3)CC2)cc1 | -5.86% (inactive)
35 | COc1ccc(C(N)c2csc(NC(=O)Nc3cccc(C(F)(F)F)c3)n2)cc1 (stereo unspecified) | -16.9% (inactive)
36 | CCN(CC)C(=O)[C@@H]1C=C2c3cccc4[nH]c(Br)c(c34)C[C@H]2N(C)C1 | -5.37% (inactive)
37 | CC(=O)N(C1=C(Cl)C(=O)c2ccccc2C1=O)c1ccc(C(=O)O)cc1 | 101% (active)
38 | COC(=O)[C@]12C[C@H](CC(=O)NCc3ccc(C)o3)C(=O)N(CCC3=CCCCC3)C1=C[C@H](C(C)(C)C)O[C@@H]2C | 9.58% (inactive)
39 | Cc1cccc(C)c1NC(=O)CNC(=O)c1c(C)nn(-c2ccccc2)c1C | -17.8% (inactive)
40 | COc1ccc(F)cc1C(=O)C1CCCN(C(=O)CCc2ccccn2)C1 (stereo unspecified) | -14.7% (inactive)
41 | COc1cc2c(cc1OC)C(Cc1cc(OC)c(OC)cc1[N+](=O)[O-])=NCC2 | -18.3% (inactive)
42 | COc1ccc(C(=O)COC(=O)c2ccc([N+](=O)[O-])s2)cc1OC | 12.4% (inactive)
43 | O=C(NCCc1ccc(Cl)cc1Cl)c1cc([N+](=O)[O-])c[nH]c1=O | -6.11% (inactive)
44 | Cc1cc(C)cc(NC(=S)NCCc2c[nH]c3ccccc23)c1 | -3.11% (inactive)
45 | Oc1c(C=Nc2cccc3nsnc23)ccc2ccccc12 | 100% (active)
46 | O=C(OCC(=O)c1cccs1)c1ccc([N+](=O)[O-])o1 | -0.43% (inactive)

Row | Compound | inhibition
47 | COCCn1nnnc1C(c1cc2ccc(OC)cc2[nH]c1=O)N1CCc2ccccc2C1 (stereo unspecified) | 20.7% (inactive)
48 | CCOC(=O)c1ccc(Nc2cc3ccccc3c(=O)[nH]2)cc1 | 24.6% (inactive)
49 | NC1=CC(=O)C(=O)c2cccnc21 | 95.4% (active)
50 | O=C(O)c1ccccc1/C=N/Nc1ccc(S(=O)(=O)Nc2ccc(Cl)cc2)cc1[N+](=O)[O-] | 12.4% (inactive)
51 | CN(C)c1ccc(N/C=C/C(=O)C(F)(F)F)cc1 | 5.61% (inactive)
52 | COc1ccc2c(c1)c(=Cc1ccc(N(C)C)cc1)c1cc(-c3ccccc3)[n+](C)n12 | -15.8% (inactive)
53 | CCN(CC(=O)Nc1c(F)cccc1F)C(=O)c1cnc(C)cn1 | 2.27% (inactive)
54 | CCc1ccc(OCC(=O)NCC(c2ccc(Cl)cc2)N2CCCCC2)cc1 (stereo unspecified) | 14.2% (inactive)
55 | Cc1coc2c(O)cc3c(c12)OC1(N2CCCCC2)C(=O)NCCCC31 (stereo unspecified) | 47.2% (active)
56 | CCCSc1nc(NCc2ccco2)c2c3c(sc2n1)COC(C)(CC)C3 (stereo unspecified) | -14.8% (inactive)
57 | Cc1oc2c(c1C(=O)N1CCOCC1)C(=O)c1ccccc1C2=O | 41% (active)
58 | Cn1c(=NC(=O)c2cnccn2)sc2ccccc21 | 5.19% (inactive)
59 | CC(=O)N1CCN(c2ccc(NCc3ccc(C(C)C)cc3)cc2)CC1 | -11.5% (inactive)
60 | O=C(COc1ccc(Cl)cc1)N1CCN(c2cccc(C(F)(F)F)c2)CC1 | -7.38% (inactive)
61 | O=C1NC(c2ccc(-c3ccccc3[N+](=O)[O-])o2)C(C(=O)c2ccc(Cl)cc2)C(O)(C(F)(F)F)N1 (stereo unspecified) | 34.9% (active)
62 | CCc1ccc2c(c1)NC(=O)C2(C)Cc1ccc(OC(F)(F)F)cc1 (stereo unspecified) | 3.85% (inactive)
63 | Cc1ccnc(NS(=O)(=O)c2ccc(NC(=O)c3oc4ccccc4c3C)cc2)n1 | 5.34% (inactive)
64 | COc1ccccc1C1C(C#N)=C(N)Oc2c1c(-c1ccccc1)nn2-c1ccccc1 (stereo unspecified) | 1.06% (inactive)
65 | CCN(CC)P(=O)(Oc1cccc(C)c1)N(CC)CC | -12.8% (inactive)
66 | Nc1ccc(N=Nc2ccccc2Cl)c(N)n1 | 8.04% (inactive)
67 | Oc1c(Cl)cc(Cl)c(Cl)c1Cc1c(O)c(Cl)cc(Cl)c1Cl | 31.2% (active)
68 | Cc1cc(C)c2c(=O)[nH]c(SCC(=O)Nc3ccc(Br)cc3)nc2n1 | -13.3% (inactive)
69 | CCCS(=O)(=O)NC(=O)C1(C)CCN(C(=O)c2sccc2C)C1 (stereo unspecified) | -18.9% (inactive)

Row | Compound | inhibition
70 | CCOC(=O)c1c(C)[nH]c2c1-c1ccccc1C(=O)C2=O | 98.7% (active)
71 | COc1ccc(C(=O)/C=C/c2ccc(-c3ccccc3)cc2)cc1CSCC(=O)O | 0.4% (inactive)
72 | COc1ccccc1CNS(=O)(=O)c1cc2c3c(c1)CCC(=O)N3CCC2 | -12.5% (inactive)
73 | Cc1ccc(S(=O)(=O)/N=C2\C=C(NS(=O)(=O)c3ccc(C)cc3)C(=O)c3ccccc32)cc1 | 38.1% (active)
74 | COc1cc(NC(=O)COC(=O)c2ccc([N+](=O)[O-])s2)cc(OC)c1OC | 81.3% (active)
75 | CCOc1ccc(C(=O)Nc2ccc(S(=O)(=O)NCC3CCCO3)cc2)cc1OCC (stereo unspecified) | -7.98% (inactive)
76 | Cc1nnc(SC(C)C(=O)Nc2ccc(S(=O)(=O)NC3CCCCC3)cc2)s1 (stereo unspecified) | -7.87% (inactive)
77 | CCNC(=S)N1CCN(c2ncccn2)CC1 | -9.28% (inactive)
78 | O=C(O)c1cc(S(=O)(=O)Nc2ccc3cn[nH]c3c2)ccc1Br | -10.8% (inactive)
79 | COc1cccc(NC(=O)C(=O)c2cn(CC(=O)N3CCOCC3)c3ccccc23)c1 | 0.94% (inactive)
80 | Oc1ccc(N=Cc2c(O)ccc3ccccc23)cc1 | 4.75% (inactive)
81 | CCOC(=O)c1ccc(NC(=O)c2nc[nH]c2C(=O)N[C@@H](CCCCNC(=O)OC(C)(C)C)C(=O)OC(C)(C)C)cc1 | 12.5% (inactive)
82 | CCn1nnnc1SCC(=O)Nc1ccc(N(C)C)cc1 | 6.35% (inactive)
83 | CCOc1cc(NC(=O)c2ccccc2C(=O)O)c(OCC)cc1NC(=O)c1ccccc1F | -9.49% (inactive)
84 | CN1c2ccc(C=O)c3c(C=O)ccc(c23)N(C)C1(C)C | -100% (inactive)
85 | CCN(CC)CCCC(C)n1c2nc(=O)[nH]c(=O)c-2nc2cc(Cl)ccc21 (stereo unspecified) | 98.9% (active)
86 | C=CCC[C@@H](CCCCC)OC(=O)/C=C/[C@@H](O)[C@H](O)C[C@H](O)CC=C | -0.24% (inactive)
87 | Cc1cc(OC(C)C(=O)Nc2ccc(S(=O)(=O)Nc3onc(C)c3C)cc2)cc(C)c1Cl (stereo unspecified) | 12.3% (inactive)
88 | Cc1oc2c(F)c(F)c(F)c(F)c2c1S(=O)(=O)Nc1cccc(C(F)(F)F)c1 | 13.9% (inactive)
89 | O=C(NCc1ccc(F)cc1)c1cc(C2CCCCN2C(=O)C2CCCCC2)on1 (stereo unspecified) | -10.2% (inactive)
90 | Cc1nnc(NC(=O)Nc2ccc(Cl)c(Cl)c2)s1 | -15.1% (inactive)
91 | O=S(=O)(Nc1ccc(O)c2ccccc12)c1ccc(OC(F)(F)F)cc1 | 10.3% (inactive)
